Experiments:
Assay in all cases: PBM binding z-score (relative to random genomic background probes); higher = stronger binding; sequences stand for … in GC…GCGATTGACAGCGTAGAATGAAGG
[1] = tested on: RARb homodimer (NR concentration 270 nM)
Summary of the method: (§1)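 Ligand-free nuclear receptor dimers were applied to custom Agilent 4×180K protein-binding microarrays whose double-stranded probes carried direct-repeat seeds, single-nucleotide variants, half-site ablations and random human genomic background sequences in 34-nt variable regions. Incubation lasted 1 h. Binding z-scores were computed against the random background probes from regression-normalized fluorescence.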

[2] = tested on: RARg:RXRa (NR concentration 270 nM, RXRa partner concentration 90 nM)
Summary of the method: as §1

[3] = tested on: RARg homodimer (NR concentration 270 nM)
Summary of the method: as §1

[4] = tested on: RXRa DBDmut IVT, anti-RXR (DBD mutation: RXRa K156A/R161A, NR concentration 90 nM)
Summary of the method: as §1

[5] = tested on: RXRa homodimer (NR concentration 180 nM)
Summary of the method: as §1

[6] = tested on: THRa:RXRa (NR concentration 90 nM, RXRa partner concentration 90 nM)
Summary of the method: as §1

[7] = tested on: THRa homodimer (NR concentration 90 nM)
Summary of the method: as §1

[8] = tested on: VDR homodimer (NR concentration 270 nM)
Summary of the method: as §1

| Sequence | PBM binding z-score [1] | PBM binding z-score [2] | PBM binding z-score [3] | PBM binding z-score [4] | PBM binding z-score [5] | PBM binding z-score [6] | PBM binding z-score [7] | PBM binding z-score [8] |
| --- | --- | --- | --- | --- | --- | --- | --- | --- |
| CCTAGCAGGCCAGGGGCACTCAAGCATTTCGCTT | -0.0718 | -0.38 | -0.0557 | -1.12 | -0.341 | -0.336 | -1.01 | -0.769 |
| CCGACGGGGGCATAAGGTTACCATAAGCCAGCCC | 2.78 | 4.76 | 3.14 | 2.15 | 3.62 | 3.58 | 1.76 | 2.1 |
| TCTTGTAGATTAACAGGAGGTTAAGAAAGATCGA | 0.36 | 0.787 | 0.386 | 0.566 | 1.05 | 1.03 | -0.287 | 0.0136 |
| ACTAGCAGGCCAAGGGTCACTCTAGATTAGTCCG | 3.64 | 3.81 | 3.34 | 0.668 | 3.3 | 2.32 | -0.0207 | 1.03 |
| AGCATGAGGTTATACGTAGATCAGGGAAGAAAGT | 0.998 | 1.64 | 1.3 | 1.63 | 1.8 | 2.11 | 0.665 | 0.812 |
| AGAATGAGGCTACCAAAGATCAGGGAAACGCTTG | -0.364 | 0.21 | 0.34 | -0.268 | 0.156 | 0.463 | -0.609 | -0.541 |
| AGAACGAGGGCACGCTGCGTTGATAGCAGAGTAG | 1.06 | 1.55 | 2.21 | 1.81 | 1.3 | 1.71 | -0.00562 | 0.888 |

Source: the supplement of paper PMC6555819
